Source: the supplement of paper PMC10849652
Of roughly 8,800 targets only a part is listed; those with a hit were picked by preference. About 0.5% of all pairs of compound and target were hits. Values without a mark were called inactive.

How the values were obtained:
Assay in all cases: log2 fold change, soluble protein after heating vs DMSO (PISA); higher = thermal stabilisation; K562 lysate, 10 uM; active = over 0.2 and 3.5 SD of the protein, either way, in both replicates (recomputed)
[1] = compound: C#Cc1cccc(Nc2ncnc3cc(OCCOC)c(OCCOC)cc23)c1 [erlotinib]
Outline: (§1)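 Quantification was by TMTpro 16plex LC-MS/MS with equalised channel sums, applied to the supernatant after 21,000xg for 90 min. Samples were crude K562 extract at 1 mg/mL protein in PBS pH 7.4 with 1 mM MgCl2, treated with 10 μM compound for 30 min, heated for 3 min across 48°C-58°C, pooled and brought to 0.5% NP-40 at 4°C. Values are log-two fold changes in thermal stability relative to solvent controls, from duplicates.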

[2] = compound: C/C(=N\NC(=O)C1=CC(=CC=C1)S(=O)(=O)N2CCOCC2)/C3=C(C=CC(=C3)Cl)O
Outline: as §1

[3] = compound: C1=CC(=CC=C1C2=NC3=C(N2)C=C(C=C3)C(=O)N)OC4=CC=C(C=C4)Cl
Outline: as §1

[4] = compound: C1=CC2=C(C=CC(=C2)/C=C\3/C(=O)NC(=NCC4=CC=CS4)S3)N=C1
Outline: as §1

[5] = compound: C1=CC=C(C=C1)C2=NC(=C(N2)C3=CC=NC=C3)C4=CC(=C(C=C4)Cl)O
Outline: as §1

[6] = compound: C1=CC=C2C(=C1)C3=NNC4=CC=CC(=C43)C2=O
Outline: as §1

[7] = compound: C1CCN(C1)C(=O)NC2=CC=CC(=C2)NC3=NC=C(C(=N3)NCCC4=CN=CN4)Br
Outline: as §1

[8] = compound: C1CN(CCC1(CC2=CC=C(C=C2)Cl)N)C3=NC=NC4=C3C=CN4
Outline: as §1

[9] = compound: C1COCCN1CCN2C3=CC=CC=C3N=C2NC(=O)C4=CC(=CC=C4)[N+](=O)[O-] [IRAK-1-4 Inhibitor I]
Outline: as §1

[10] = compound: CC(=O)c1cnc2ccc(-c3cc(Cl)c(O)c(Cl)c3)nc2c1N[C@H]1CC[C@H](CN(C)C)CC1
Outline: as §1

[11] = compound: CC(C)(C)Cn1c(N)nc2ccc(-c3[nH]c(C(C)(C)C)nc3-c3ccc(F)cc3)nc21 [ralimetinib]
Outline: as §1

[12] = compound: CC(C)(O)CC(=O)NCCn1ccc2ncnc(Nc3ccc(Oc4cccc(C(F)(F)F)c4)c(Cl)c3)c21
Outline: as §1

[13] = compound: CC(C)C1=C2N=C(C=C(N2N=C1)NCC3=CC=CC=C3)NCCCCCCN
Outline: as §1

[14] = compound: CC1=C(C(CC(=O)N1)C2=CC=C(C=C2)C(F)(F)F)C(=O)NC3=C(C=C4C(=C3)C=NN4)F
Outline: as §1

[15] = compound: CC1=C(C2=C(C=C1)C(=O)C3=CC=CC=C3N2CCCN)C
Outline: as §1

[16] = compound: CC1=C(C=C(C=C1)NC(=O)C2=CC(=CC=C2)C(C)(C)C#N)NC3=CC4=C(C=C3)N=CN(C4=O)C
Outline: as §1

[17] = compound: CC1=C(C=C(C=C1)NC(=O)C2=CC(=CC=C2)N(C)C)NC(=O)C3=CC=C(C=C3)O
Outline: as §1

[18] = compound: CC1=CC=C(C=C1)SC2=C3C=C(SC3=CN=C2)C(=O)N
Outline: as §1

[19] = compound: C1=CC2=NC=CN=C2C=C1/C=C/3\C(=O)NC(=O)S3
Outline: as §1

[20] = compound: C=CC(=O)N1CCC[C@@H](n2nc(-c3ccc(Oc4ccccc4)cc3)c3c(N)ncnc32)C1 [ibrutinib]
Outline: as §1

Sequence of UniProt Q15776 (Q15776 whole entry, looked up): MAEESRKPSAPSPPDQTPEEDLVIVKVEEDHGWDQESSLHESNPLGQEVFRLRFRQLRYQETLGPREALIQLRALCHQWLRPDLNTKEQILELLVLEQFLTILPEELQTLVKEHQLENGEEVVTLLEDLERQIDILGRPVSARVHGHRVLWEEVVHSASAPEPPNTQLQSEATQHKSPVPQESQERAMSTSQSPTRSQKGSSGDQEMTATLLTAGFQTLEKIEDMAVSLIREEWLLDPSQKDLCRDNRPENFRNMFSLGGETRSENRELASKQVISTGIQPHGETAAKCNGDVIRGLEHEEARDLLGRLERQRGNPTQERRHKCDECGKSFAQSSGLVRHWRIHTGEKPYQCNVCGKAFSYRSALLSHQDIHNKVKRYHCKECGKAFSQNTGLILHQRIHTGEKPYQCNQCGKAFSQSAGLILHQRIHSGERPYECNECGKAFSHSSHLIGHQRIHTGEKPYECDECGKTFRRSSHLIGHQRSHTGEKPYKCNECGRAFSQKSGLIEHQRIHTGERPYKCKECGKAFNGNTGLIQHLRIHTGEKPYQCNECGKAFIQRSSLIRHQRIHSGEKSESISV
Sequence of UniProt Q96K21 (Q96K21 whole entry, looked up): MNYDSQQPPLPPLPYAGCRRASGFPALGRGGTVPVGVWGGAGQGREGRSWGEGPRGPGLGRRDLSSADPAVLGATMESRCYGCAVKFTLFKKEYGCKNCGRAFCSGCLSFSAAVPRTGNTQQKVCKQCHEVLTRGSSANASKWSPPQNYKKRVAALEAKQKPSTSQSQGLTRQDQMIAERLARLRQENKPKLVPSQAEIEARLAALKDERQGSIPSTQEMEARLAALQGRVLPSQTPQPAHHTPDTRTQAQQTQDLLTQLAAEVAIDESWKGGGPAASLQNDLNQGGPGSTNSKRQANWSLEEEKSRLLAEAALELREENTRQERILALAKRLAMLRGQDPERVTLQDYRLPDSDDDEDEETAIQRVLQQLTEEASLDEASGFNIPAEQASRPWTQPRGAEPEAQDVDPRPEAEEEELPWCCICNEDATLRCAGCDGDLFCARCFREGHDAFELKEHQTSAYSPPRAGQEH
Sequence of UniProt P58557 (P58557 whole entry, looked up): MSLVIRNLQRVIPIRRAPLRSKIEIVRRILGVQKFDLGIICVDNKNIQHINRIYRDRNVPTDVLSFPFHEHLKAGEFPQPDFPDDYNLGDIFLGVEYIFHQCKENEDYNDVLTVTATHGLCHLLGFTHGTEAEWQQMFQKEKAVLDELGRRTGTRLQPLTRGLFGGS
Sequence of UniProt Q8TCY9 (Q8TCY9 whole entry, looked up): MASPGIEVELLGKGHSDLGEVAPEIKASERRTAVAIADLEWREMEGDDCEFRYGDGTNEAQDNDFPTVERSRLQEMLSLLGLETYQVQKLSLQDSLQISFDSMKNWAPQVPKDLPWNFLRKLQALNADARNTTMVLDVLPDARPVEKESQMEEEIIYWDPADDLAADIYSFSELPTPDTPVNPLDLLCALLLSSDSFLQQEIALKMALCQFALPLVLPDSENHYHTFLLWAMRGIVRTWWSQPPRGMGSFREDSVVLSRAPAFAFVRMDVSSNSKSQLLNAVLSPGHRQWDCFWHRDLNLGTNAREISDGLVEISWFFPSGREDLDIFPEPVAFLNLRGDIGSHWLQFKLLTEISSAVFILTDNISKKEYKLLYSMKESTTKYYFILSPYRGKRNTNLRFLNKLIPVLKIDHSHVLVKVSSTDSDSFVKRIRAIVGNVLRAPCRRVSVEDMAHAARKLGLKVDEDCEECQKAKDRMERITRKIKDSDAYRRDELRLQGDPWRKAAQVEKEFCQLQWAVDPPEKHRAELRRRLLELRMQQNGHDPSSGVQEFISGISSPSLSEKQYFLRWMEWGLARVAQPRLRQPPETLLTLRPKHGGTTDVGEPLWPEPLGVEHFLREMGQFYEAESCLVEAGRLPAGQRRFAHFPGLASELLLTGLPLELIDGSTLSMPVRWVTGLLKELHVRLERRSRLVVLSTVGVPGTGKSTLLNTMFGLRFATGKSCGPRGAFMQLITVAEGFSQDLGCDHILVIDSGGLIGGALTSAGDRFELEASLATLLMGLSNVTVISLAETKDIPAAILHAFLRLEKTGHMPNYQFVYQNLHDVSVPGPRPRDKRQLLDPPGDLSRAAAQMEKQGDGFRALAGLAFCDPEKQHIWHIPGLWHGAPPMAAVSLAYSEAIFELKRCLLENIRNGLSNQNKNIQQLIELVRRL
Sequence of UniProt P40337 (P40337 whole entry, looked up): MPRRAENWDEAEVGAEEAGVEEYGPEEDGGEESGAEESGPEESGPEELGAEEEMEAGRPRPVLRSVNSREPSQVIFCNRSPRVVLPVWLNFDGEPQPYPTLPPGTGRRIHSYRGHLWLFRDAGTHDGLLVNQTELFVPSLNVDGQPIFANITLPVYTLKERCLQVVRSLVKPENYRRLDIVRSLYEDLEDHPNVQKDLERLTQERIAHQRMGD
Sequence of UniProt Q8IUH5 (Q8IUH5 whole entry, looked up): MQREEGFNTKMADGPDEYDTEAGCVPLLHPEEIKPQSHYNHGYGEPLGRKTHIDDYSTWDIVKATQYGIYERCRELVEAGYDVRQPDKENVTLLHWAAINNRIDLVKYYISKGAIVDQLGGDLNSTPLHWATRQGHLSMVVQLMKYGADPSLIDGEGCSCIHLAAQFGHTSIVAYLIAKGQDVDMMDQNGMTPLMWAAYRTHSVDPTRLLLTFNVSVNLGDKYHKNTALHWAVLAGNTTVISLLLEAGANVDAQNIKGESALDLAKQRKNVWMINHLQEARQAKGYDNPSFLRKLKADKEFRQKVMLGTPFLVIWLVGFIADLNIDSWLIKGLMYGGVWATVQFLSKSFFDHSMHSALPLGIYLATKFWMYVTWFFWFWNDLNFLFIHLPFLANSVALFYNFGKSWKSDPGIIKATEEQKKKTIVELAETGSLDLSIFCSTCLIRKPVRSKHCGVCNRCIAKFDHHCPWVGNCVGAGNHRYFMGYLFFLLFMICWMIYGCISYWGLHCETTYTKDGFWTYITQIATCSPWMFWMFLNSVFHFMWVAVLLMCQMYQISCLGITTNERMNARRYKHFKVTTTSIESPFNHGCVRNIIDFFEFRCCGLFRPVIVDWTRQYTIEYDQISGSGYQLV

Row | Target | log2 fold change [1] | log2 fold change [2] | log2 fold change [3] | log2 fold change [4] | log2 fold change [5] | log2 fold change [6] | log2 fold change [7] | log2 fold change [8] | log2 fold change [9] | log2 fold change [10] | log2 fold change [11] | log2 fold change [12] | log2 fold change [13] | log2 fold change [14] | log2 fold change [15] | log2 fold change [16] | log2 fold change [17] | log2 fold change [18] | log2 fold change [19] | log2 fold change [20]
1 | ZKSCAN8 (UniProt Q15776) | -0.005 | -0.418 | -0.148 | 0.004 | -0.001 | -0.04 | 0.031 | 0.006 | 0.077 | 0.514 (active) | -0.021 | -0.002 | 0.229 | 0.098 | 0.008 | -0.008 | 0.04 | -0.054 |  | 
2 | YBEY (UniProt P58557) | 0.101 | -0.164 | 0.009 | -0.039 |  | -0.031 | -0.011 | 0.111 |  |  |  |  | 0.016 |  | -0.029 |  |  |  |  | 
3 | VHL (UniProt P40337) | 0.088 | 0.034 | -0.016 | 0.059 | -0.09 | -0.003 | -0.007 | -0.107 | 0.02 |  | 0.09 | -0.027 | 0.06 | -0.045 | -0.109 | -0.013 | 0.024 |  | 0.032 | 0.033
4 | ZFYVE19 isoform 3 (UniProt Q96K21) |  |  |  |  |  |  |  |  |  | -0.084 |  |  |  |  |  |  |  | 0.047 | 0.038 | 0.085
5 | ZDHHC17 (UniProt Q8IUH5) |  | 0.197 |  | 0.011 | -0.082 | -0.247 | -0.066 | -0.027 | 0.205 | -0.063 | 0.077 | 0.047 |  | -0.001 | 0.161 | -0.171 | -0.067 | -0.032 |  | 
6 | URGCP (UniProt Q8TCY9) |  | -0.024 |  | -0.075 | -0.038 | 0.051 |  |  | 0.022 |  | -0.07 | -0.515 (active) |  | -0.05 | 0.008 |  | -0.042 |  | -0.01 | 0.081
